Measured values: PubChem BioAssay (Tox21)
Inconclusive results are not listed. The source made the active and inactive calls. Calls come from the whole dose curve; as a rule, active = well fitted curve in the direction sought with a large enough effect in the repeat runs; inconclusive = weak or mixed curves; inactive = no such curve, though single readings can be large; an effect the other way counts as inactive or inconclusive.

Experiments:
[1] = qHTS RealTime-Glo MT Cell Viability Assay in HepG2 cells - 40 hour (AID 1224870); note: nearly all actives have a fitted effect of over 50% in size; note: potency is the fitted concentration of half-maximal effect
Outline: (§1)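 Real-time viability: cells seeded at 600 per well together with NanoLuc and cell-permeant prosubstrate, compounds added after 5 h incubation. Luminescence tracked at 0, 8, 16, 24, 32 and 40 h of exposure.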

[2] = qHTS RealTime-Glo MT Cell Viability Assay in HEK293 cells - 16 hour (AID 1224872); note: top concentration of the series differs between compounds; nearly all actives have a fitted effect of over 50% in size
Outline: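 HEK293 cells seeded with NanoLuc/prosubstrate reagent, rested 5 h at 37 C, then dosed and kept at 37 C up to 40 h. Nonlytic real-time luminescence from viable cells read at 0, 8, 16, 24, 32 and 40 h.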

[3] = qHTS RealTime-Glo MT Cell Viability Assay in HepG2 cells - 8 hour (AID 1224873); note: nearly all actives have a fitted effect of over 55% in size
Outline: as §1

[4] = qHTS RealTime-Glo MT Cell Viability Assay in HEK293 cells - 40 hour (AID 1224874); conditions: RealTime-Glo luminescence; max response: hits give low values; note: nearly all actives have a fitted effect of over 50% in size; note: potency is the fitted concentration of half-maximal effect
Outline: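 Luminescence readout at each listed time point; HEK293, 600 cells/well, RealTime-Glo MT reagent added with cells; compounds pinned (23 nL in DMSO) after 5 h at 37 C; continuous culture at 37 C.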

[5] = A CellTox Green Cytotoxicity Assay to monitor cytotoxicity in HEK293 cells - 24 hour (AID 1224875); note: nearly all actives have a fitted effect of over 45% in size; note: potency is the fitted concentration of half-maximal effect
Outline: (§2)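 Read-out: fluorescence of a cell-impermeant cyanine dye staining DNA of dead cells, proportional to cytotoxicity. HEK293, 600 cells/well with reagent, compound (23 nL DMSO) added after 5 h; reads at 0, 8, 16, 24, 32, 40 h.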

[6] = A CellTox Green Cytotoxicity Assay to monitor cytotoxicity in HepG2 cells - 16 hour (AID 1224876); note: nearly all actives have a fitted effect of over 45% in size; note: potency is the fitted concentration of half-maximal effect
Outline: (§3)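 HepG2, 600 cells/well premixed w/ CellTox Green; 5 h settle, 37 C/5% CO2; pintool cpd add (DMSO); 37 C, 40 h; fluorescence read at 0, 8, 16, 24, 32, 40 h.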

[7] = qHTS RealTime-Glo MT Cell Viability Assay in HepG2 cells - 32 hour (AID 1224877); note: nearly all actives have a fitted effect of over 55% in size; note: potency is the fitted concentration of half-maximal effect
Outline: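 HepG2 cells (600/well) were dispensed with RealTime-Glo reagents, incubated 5 h at 37 °C, then treated with compounds in DMSO for up to 40 h. Nonlytic NanoLuc luminescence reflecting viable cells was read at each stated time point.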

[8] = A CellTox Green Cytotoxicity Assay to monitor cytotoxicity in HepG2 cells - 24 hour (AID 1224878); note: nearly all actives have a fitted effect of over 45% in size; note: potency is the fitted concentration of half-maximal effect
Outline: as §3

[9] = A CellTox Green Cytotoxicity Assay to monitor cytotoxicity in HepG2 cells - 40 hour (AID 1224879); note: nearly all actives have a fitted effect of over 40% in size; note: potency is the fitted concentration of half-maximal effect
Outline: as §3

[10] = A CellTox Green Cytotoxicity Assay to monitor cytotoxicity in HEK293 cells - 40 hour (AID 1224871); note: nearly all actives have a fitted effect of over 45% in size; note: potency is the fitted concentration of half-maximal effect
Outline: as §2
% is set by controls: 0 for no effect and ±100 for the full control effect.

CC(C)=CCC1C(=O)N(c2ccccc2)N(c2ccccc2)C1=O
inactive: Potency [1] | Potency [2] | Potency [3] | max response [4] 4.23% | Potency [5] | Potency [6] | Potency [7] | Potency [8] | Potency [9]

CC(C)C[C@H](NC(=O)[C@H](CCc1ccccc1)NC(=O)CN1CCOCC1)C(=O)N[C@@H](Cc1ccccc1)C(=O)N[C@@H](CC(C)C)C(=O)[C@@]1(C)CO1
inactive: Potency [3] | Potency [5]
active: Potency [1] 0.0239 µM | Potency [10] 0.0756 µM | Potency [6] 10.7 µM | Potency [7] 0.0268 µM | Potency [8] 0.268 µM | Potency [9] 0.0169 µM

Brc1cc(Br)c(Oc2cc(Br)c(Br)cc2Br)cc1Br
inactive: Potency [1] | Potency [2] | Potency [3] | max response [4] -1.98% | Potency [5] | Potency [6] | Potency [7] | Potency [8] | Potency [9]

CCOC(=O)c1ccccc1C(=C1C=C(Br)C(=O)C(Br)=C1)c1cc(Br)c(O)c(Br)c1
inactive: Potency [1] | Potency [10] | Potency [3] | Potency [5] | Potency [6] | Potency [7] | Potency [8] | Potency [9]

O=c1c(O)c(-c2ccc(O)cc2)oc2cc(O)cc(O)c12
inactive: Potency [1] | Potency [10] | Potency [3] | Potency [5] | Potency [6] | Potency [7] | Potency [8] | Potency [9]

Cc1ccc2c(Br)cc(Br)c(O)c2n1
inactive: Potency [1] | Potency [2] | Potency [3] | Potency [5] | Potency [6] | Potency [7] | Potency [8] | Potency [9]
active: Potency [4] 5.35 µM

Cc1cc2c(OCC(CNC(C)(C)C)OC(=O)c3ccccc3)cccc2[nH]1 (stereo not given)
inactive: Potency [1] | Potency [2] | Potency [3] | Potency [5] | Potency [6] | Potency [7]

OC[C@H]1O[C@@H](n2cnc3c(=S)nc[nH]c32)[C@H](O)[C@@H]1O
active: Potency [4] 21.3 µM
inactive: Potency [1] | Potency [2] | Potency [3] | Potency [5] | Potency [6] | Potency [7] | Potency [8] | Potency [9]

C=CCc1ccccc1OCC(O)CNC(C)C (stereo not given)
inactive: Potency [1] | Potency [2] | Potency [3] | max response [4] -5.29% | Potency [5] | Potency [6] | Potency [7] | Potency [8] | Potency [9]

CC(C)(O)c1ccc(CNC(=O)c2cccnc2Oc2ccc3nonc3c2)cc1
inactive: Potency [1] | Potency [10] | Potency [3] | Potency [5] | Potency [6] | Potency [7] | Potency [8] | Potency [9]

O=C1Cc2cc(Cl)ccc2N1
inactive: Potency [1] | Potency [10] | Potency [3] | Potency [5] | Potency [6] | Potency [7] | Potency [8] | Potency [9]

CC(=O)Nc1ccc(C)cc1C
inactive: Potency [1] | Potency [2] | Potency [3] | max response [4] -0.695% | Potency [5] | Potency [6] | Potency [7] | Potency [8] | Potency [9]

CC(C)=CC(=O)C=C(C)C
inactive: Potency [1] | Potency [2] | Potency [3] | max response [4] 9.12% | Potency [5] | Potency [6] | Potency [7] | Potency [8] | Potency [9]

CC1(C)[C@@H](OC(=O)CCC(=O)O)CC[C@]2(C)[C@H]3C(=O)C=C4[C@@H]5C[C@@](C)(C(=O)O)CC[C@]5(C)CC[C@@]4(C)[C@]3(C)CC[C@@H]12
inactive: Potency [1] | Potency [2] | Potency [3] | max response [4] 10.8% | Potency [5] | Potency [6] | Potency [7] | Potency [8] | Potency [9]

Cc1ccc(OC(=O)c2ccccc2O)cc1
inactive: Potency [1] | Potency [2] | Potency [3] | max response [4] -11.7% | Potency [5] | Potency [6] | Potency [7] | Potency [8] | Potency [9]

C=COCC(C)C
inactive: Potency [1] | Potency [10] | Potency [3] | Potency [5] | Potency [6] | Potency [7] | Potency [8] | Potency [9]

CN1CCCN=C1COC(=O)C(O)(c1ccccc1)C1CCCCC1 (stereo not given)
inactive: Potency [1] | Potency [10] | Potency [3] | Potency [5] | Potency [6] | Potency [7] | Potency [8] | Potency [9]

O=C1C(=O)c2ccccc2C(O)=C1C1CCC(c2ccc(Cl)cc2)CC1 (stereo not given)
inactive: Potency [1] | Potency [2] | Potency [3] | Potency [5] | Potency [6] | Potency [7] | Potency [8]

CC(C)(C)CC(=O)OCC(=O)[C@@]1(O)CC[C@H]2[C@@H]3CCC4=CC(=O)C=C[C@]4(C)[C@H]3[C@@H](O)C[C@@]21C
active: Potency [4] 19 µM
inactive: Potency [1] | Potency [10] | Potency [3] | Potency [6] | Potency [7] | Potency [8] | Potency [9]

C=C(C)C(=O)OCCCCCCCCCCCCC
inactive: Potency [1] | Potency [2] | Potency [3] | max response [4] 4.36% | Potency [5] | Potency [6] | Potency [7] | Potency [8] | Potency [9]

Cc1cccc(N(C)C(=S)Oc2ccc3c(c2)CCC3)c1
inactive: Potency [1] | Potency [2] | Potency [3] | max response [4] -16.2% | Potency [5] | Potency [6] | Potency [7] | Potency [8] | Potency [9]

CC(C)(c1ccccc1)c1ccccc1
inactive: Potency [1] | Potency [3] | max response [4] -9.58% | Potency [6] | Potency [7] | Potency [8] | Potency [9]
active: Potency [10] 51.1 µM | Potency [5] 51.1 µM
